This passage reports AC50 and outcome results from PubChem BioAssay (EPA / NIEHS).

SMILES strings stand for the structures. Activity calls are given as the source filed them. How the source made its calls: active means hit-call score of the fitted dose curve at least 0.9, where 1 is the maximum; inactive means score below 0.9.

For assay [1], the target named is Bile acid receptor (Homo sapiens) (UniProt Q96RI1). Nature of the assay: ATG_IR1_CIS: Attagene CIS-FACTORIAL HepG2 Assay for human Nuclear Receptor Subfamily 1 Group H Member 4 (NR1H4), IR1 submotif (AID 2282946). The conditions noted are these: IR1 reporter transcription, actives raise or lower the signal. An outline of the steps: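 HepG2 cells transiently transfected with multiplexed cis-element reporter units read endogenous transcription factor activity. After 24 h compound exposure, reporter mRNA was quantified by RT-PCR, fluorescent labelling, HpaI digestion and capillary electrophoresis; bidirectional fitting versus DMSO baseline.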

Assay [2] is described as follows: ATG_GRE_CIS: Attagene CIS-FACTORIAL HepG2 Assay for human Glucocorticoid Response Elements (GRE) (AID 2282947). The conditions noted are these: HepG2 GRE cis-reporter, Attagene multiplex mRNA; actives raise or lower the signal. The procedure, abridged:
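Multiplexed cis-reporter mRNA induction, HepG2, 24 h post-dose. RT-PCR, FAM-labelled, HpaI-digested amplicons by CE. Bidirectional fit vs DMSO.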

Assay [3] can be described thus: ATG_ISRE_CIS: Attagene CIS-FACTORIAL HepG2 Assay for human Interferon Regulatory Factor 1 (IRF1) binding to an Interferon-Stimulated Response Element (ISRE) (AID 2282948). The conditions noted are these: HepG2 ISRE cis-reporter (Attagene), mRNA transcription readout; actives raise or lower the signal. An outline of the steps:
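Multiplexed mRNA reporter readout in human liver HepG2 cells: cis-element-driven reporters transfected, compound added for 24 h, transcripts amplified, fluorescently labelled and sized by capillary electrophoresis; curve fitting bidirectional against DMSO.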

A short description of assay [4]: ATG_M_32_CIS: Attagene CIS-FACTORIAL HepG2 Assay for M32 Transcription Factor (Internal Marker) (AID 2282949).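 Further: background control marker of the multiplexed CIS panel rather than a real target.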 The conditions noted are these: HepG2 Attagene cis-factorial M32 reporter, mRNA; actives raise or lower the signal. The procedure, abridged:
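Transient MRTU transfection of HepG2; 24 h compound treatment; TriZol RNA, oligo(dT) RT, reporter PCR, 6-FAM primer extension, HpaI cut, CE. Gain/loss of signal vs DMSO.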

The nature of assay [5]: ATG_M_06_CIS: Attagene CIS-FACTORIAL HepG2 Assay for M06 Transcription Factor (Internal Marker) (AID 2282950). The conditions noted are these: HepG2 Attagene CIS-FACTORIAL M06 internal marker reporter; actives raise or lower the signal. The procedure, abridged: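 Terse: HepG2, transient MRTU transfection (FuGene 6), 24 h dosing; total RNA, oligo(dT) RT, PCR, FAM label, HpaI cut, capillary electrophoresis; bidirectional fit vs DMSO baseline; background-control endpoint.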

For assay [6], the target named is Hypoxia-inducible factor 1-alpha (Homo sapiens) (UniProt Q16665). Kind of assay: ATG_HIF1a_CIS: Attagene CIS-FACTORIAL HepG2 Assay for human Hypoxia Inducible Factor 1 (HIF1A) (AID 2282951). The conditions noted are these: HepG2 Attagene cis-factorial HIF1a reporter transcription; actives raise or lower the signal. The procedure, abridged: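 Dosed 24 h, transfected HepG2 cells yielded total RNA whose reporter transcripts were RT-PCR-amplified and sized by capillary electrophoresis using fluorescent labelling; DMSO defined baseline, with gain and loss of signal both fitted.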

In assay [7] the target is Hepatocyte nuclear factor 6 (Homo sapiens) (UniProt Q9UBC0). Nature of the assay: ATG_HNF6_CIS: Attagene CIS-FACTORIAL HepG2 Assay for human Hepatocyte Nuclear Factor 6 (HNF6) (AID 2282952). The conditions noted are these: HepG2 Attagene cis-factorial HNF6 reporter transcription; actives raise or lower the signal. The procedure, abridged: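 Endogenous factor activity read in transiently transfected HepG2 via promoter-regulated reporter transcripts. RNA harvested 24 h post-dosing, reverse-transcribed, PCR-amplified, FAM-labelled, HpaI-digested and resolved by capillary electrophoresis; fitted in both directions against DMSO.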

Assay [8] deals with Heat shock factor protein 1 (Homo sapiens) (UniProt Q00613). Kind of assay: ATG_HSE_CIS: Attagene CIS-FACTORIAL HepG2 Assay for human Heat Shock Transcription Factor 1 (HSE) (AID 2282953). The conditions noted are these: HepG2 HSE cis-reporter, Attagene RNA transcription; actives raise or lower the signal. An outline of the steps:
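Read-out: fluorescence of reporter-specific RT-PCR fragments separated by capillary electrophoresis. HepG2 carrying transfected cis-element reporter units; 24 h dosing; activity fitted in both directions relative to DMSO baseline.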

Assay [9] is described as follows: ATG_MRE_CIS: Attagene CIS-FACTORIAL HepG2 Assay for human Metal Responsive Element (MRE) (AID 2282954). The conditions noted are these: HepG2 MRE cis-reporter transcription, Attagene multiplex; actives raise or lower the signal. The procedure, abridged:
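Multiplexed cis-reporter assay in human HepG2 liver cells, 24 h incubation with test chemical. Reporter transcripts measured by RT-PCR and capillary electrophoresis; values from bidirectional curve fitting versus DMSO.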

Assay [10] in a line: ATG_PBREM_CIS: Attagene CIS-FACTORIAL HepG2 Assay for human Phenobarbital-responsive Enhancer Module (PBREM) (AID 2282955). The conditions noted are these: HepG2 PBREM cis-reporter, Attagene multiplexed transcription; actives raise or lower the signal. An outline of the steps: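 Transfected liver-derived HepG2 cells exposed 24 h; PBREM reporter transcript quantified via RT-PCR and capillary electrophoresis, with activity in either direction referenced to DMSO.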

The nature of assay [11]: ATG_PXRE_CIS: Attagene CIS-FACTORIAL HepG2 Assay for human Pregnane X Receptor Element (PXRE) (AID 2282957). The conditions noted are these: HepG2 Attagene CIS-FACTORIAL PXRE reporter, mRNA; actives raise or lower the signal. An outline of the steps: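 Reporter transcripts under endogenous PXR-responsive cis-regulation quantified from total RNA of transfected HepG2 cells 24 h post-dosing, via RT-PCR with fluorescent primer extension and capillary electrophoresis. Gain or loss of signal fitted against DMSO baseline.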

A short description of assay [12]: ATG_RORE_CIS: Attagene CIS-FACTORIAL HepG2 Assay for human RAR-related Orphan Receptor Element (RORE) (AID 2282959). The conditions noted are these: HepG2 Attagene cis-factorial RORE reporter, mRNA; actives raise or lower the signal. The procedure, abridged: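 Transiently transfected HepG2 reporter cells were treated 24 h. Reporter transcripts were detected by RT-PCR and capillary electrophoresis, with bidirectional fitting against DMSO.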

Assay [13] is described as follows: ATG_Sox_CIS: Attagene CIS-FACTORIAL HepG2 Assay for human SRY-box transcription factor (SOX) (AID 2282960). The conditions noted are these: HepG2 Attagene cis-factorial SOX reporter, mRNA; actives raise or lower the signal. An outline of the steps:
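Gain- or loss-of-signal endpoint, fitted bidirectionally with DMSO as negative control. Based on reporter mRNA from transfected HepG2 cells harvested 24 h post-treatment and quantified via RT-PCR and capillary electrophoresis.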

Assay [14] deals with Transcription factor Sp1 (Homo sapiens) (UniProt P08047). Nature of the assay: ATG_Sp1_CIS: Attagene CIS-FACTORIAL HepG2 Assay for human Specificity Protein 1 (Sp1) (AID 2282961). The conditions noted are these: HepG2 Sp1 cis-reporter transcription, actives raise or lower the signal. The procedure, abridged: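 Endpoint reflects endogenous Sp1 transcriptional activity, not an exogenous fusion protein: HepG2 cells with transfected cis-regulated reporters, 24 h dosing, RT-PCR/capillary electrophoresis mRNA read-out, DMSO-normalised bidirectional fit.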

Assay [15] is described as follows: ATG_SREBP_CIS: Attagene CIS-FACTORIAL HepG2 Assay for human Sterol Regulatory Element Binding (SREBP) (AID 2282962). The conditions noted are these: HepG2 Attagene cis-factorial SREBP reporter, mRNA; actives raise or lower the signal. The procedure, abridged:
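Endogenous factor activity is measured in HepG2 through multiplexed reporter units under cis-element control. Following a 24 h incubation, reporter transcripts are reverse-transcribed, PCR-amplified and sized by capillary electrophoresis; activity is fitted in both directions relative to DMSO.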

The target of assay [16] is Signal transducer and activator of transcription 3 (Homo sapiens) (UniProt P40763). Nature of the assay: ATG_STAT3_CIS: Attagene CIS-FACTORIAL HepG2 Assay for human Signal Transducer and Activator of Transcription 3 (STAT3) (AID 2282963). The conditions noted are these: HepG2, Attagene cis-factorial STAT3 reporter transcription; actives raise or lower the signal. An outline of the steps:
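Cis-factorial format: endogenous transcription factors in HepG2 drive transfected reporter units. After 24 h treatment, reporter RNA was reverse-transcribed, amplified, FAM-labelled and HpaI-digested before CE analysis; activity scored in both directions against DMSO.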

Assay [17] in a line: ATG_TA_CIS: Attagene CIS-FACTORIAL HepG2 Assay for human TA Basal Promoter (AID 2282964). The conditions noted are these: HepG2 Attagene CIS-factorial TA basal promoter reporter; actives raise or lower the signal. The procedure, abridged:
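Transfected HepG2, 24 h compound exposure; RNA → RT-PCR → FAM primer extension → HpaI cut → CE fluorescence. Gain/loss-of-signal fitted against DMSO negative control. Background-control readout.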

Assay [18] in a line: ATG_TCF_b_cat_CIS: Attagene CIS-FACTORIAL HepG2 Assay for human T-Cell-Factor with beta-catenin (TCF/b-cat) (AID 2282965). The conditions noted are these: HepG2 TCF/beta-catenin cis-reporter transcription, actives raise or lower the signal. An outline of the steps:
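Endogenous transcription factor activity is captured through cis-promoter reporter constructs transiently introduced into human HepG2 liver cells. Induced reporter mRNA is measured after 24 h and fitted bidirectionally relative to DMSO.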

Assay [19] addresses Paired box protein Pax-6 (Homo sapiens) (UniProt P26367). Kind of assay: ATG_Pax6_CIS: Attagene CIS-FACTORIAL HepG2 Assay for human Paired Box 6 (PAX6) (AID 2282956). The conditions noted are these: HepG2 CIS-FACTORIAL PAX6 reporter transcription, RNA readout; actives raise or lower the signal. The procedure, abridged:
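Fluorescent RT-PCR products separated by capillary electrophoresis report PAX6-linked promoter mRNA in HepG2 cells 24 h post-dose. Curves fitted bidirectionally, DMSO as negative control.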

Assay [20] is described as follows: ATG_PPRE_CIS: Attagene CIS-FACTORIAL HepG2 Assay for human Peroxisome Proliferator-activated Response Element (PPRE) (AID 2282958). The conditions noted are these: HepG2 PPRE cis-element reporter, Attagene transcription factor profiling; actives raise or lower the signal. The procedure, abridged: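 Measured endpoint: PPRE-controlled reporter mRNA, detected by RT-PCR and capillary electrophoresis fluorescence, from transiently transfected HepG2 cells 24 h after dosing. Curves fitted in both directions using DMSO baseline.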

Chain of Transcription factor Sp1 (Homo sapiens) (P08047 whole entry, looked up, the tested form may be a part): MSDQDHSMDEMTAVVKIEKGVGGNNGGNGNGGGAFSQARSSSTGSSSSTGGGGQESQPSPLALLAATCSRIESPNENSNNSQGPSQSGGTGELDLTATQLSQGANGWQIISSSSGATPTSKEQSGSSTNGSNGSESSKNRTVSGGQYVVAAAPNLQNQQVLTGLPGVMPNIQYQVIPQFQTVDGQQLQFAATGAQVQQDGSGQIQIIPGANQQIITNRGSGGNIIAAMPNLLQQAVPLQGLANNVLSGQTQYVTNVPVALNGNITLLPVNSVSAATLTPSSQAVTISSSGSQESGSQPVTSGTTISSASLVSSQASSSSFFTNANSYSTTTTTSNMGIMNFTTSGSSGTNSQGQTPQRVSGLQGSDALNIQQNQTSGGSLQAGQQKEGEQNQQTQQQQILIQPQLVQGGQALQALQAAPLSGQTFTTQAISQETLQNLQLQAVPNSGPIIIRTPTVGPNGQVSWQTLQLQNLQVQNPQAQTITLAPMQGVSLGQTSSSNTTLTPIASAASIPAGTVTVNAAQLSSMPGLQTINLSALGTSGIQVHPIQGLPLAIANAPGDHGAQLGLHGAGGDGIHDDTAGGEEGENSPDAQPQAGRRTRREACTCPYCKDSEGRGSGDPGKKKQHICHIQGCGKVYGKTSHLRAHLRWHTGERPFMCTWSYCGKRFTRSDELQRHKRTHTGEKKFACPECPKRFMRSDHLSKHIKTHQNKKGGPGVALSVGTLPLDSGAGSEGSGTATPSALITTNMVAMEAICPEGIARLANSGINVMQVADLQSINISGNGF
Chain of Hepatocyte nuclear factor 6 (Homo sapiens) (Q9UBC0 whole entry, looked up): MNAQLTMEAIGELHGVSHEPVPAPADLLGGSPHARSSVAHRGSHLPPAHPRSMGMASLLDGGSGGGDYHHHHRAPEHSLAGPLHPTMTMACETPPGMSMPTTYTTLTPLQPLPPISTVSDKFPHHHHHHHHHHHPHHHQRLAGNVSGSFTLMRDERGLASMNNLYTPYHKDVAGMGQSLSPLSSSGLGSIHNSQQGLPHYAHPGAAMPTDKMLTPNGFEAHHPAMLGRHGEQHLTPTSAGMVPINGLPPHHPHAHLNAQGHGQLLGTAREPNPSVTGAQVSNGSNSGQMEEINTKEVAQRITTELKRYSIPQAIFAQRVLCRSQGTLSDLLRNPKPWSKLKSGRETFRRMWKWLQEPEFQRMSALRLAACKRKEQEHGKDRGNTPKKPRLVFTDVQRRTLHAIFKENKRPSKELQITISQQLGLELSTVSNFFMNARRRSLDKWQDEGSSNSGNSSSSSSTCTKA
Chain of Hypoxia-inducible factor 1-alpha (Homo sapiens) (Q16665 whole entry, looked up): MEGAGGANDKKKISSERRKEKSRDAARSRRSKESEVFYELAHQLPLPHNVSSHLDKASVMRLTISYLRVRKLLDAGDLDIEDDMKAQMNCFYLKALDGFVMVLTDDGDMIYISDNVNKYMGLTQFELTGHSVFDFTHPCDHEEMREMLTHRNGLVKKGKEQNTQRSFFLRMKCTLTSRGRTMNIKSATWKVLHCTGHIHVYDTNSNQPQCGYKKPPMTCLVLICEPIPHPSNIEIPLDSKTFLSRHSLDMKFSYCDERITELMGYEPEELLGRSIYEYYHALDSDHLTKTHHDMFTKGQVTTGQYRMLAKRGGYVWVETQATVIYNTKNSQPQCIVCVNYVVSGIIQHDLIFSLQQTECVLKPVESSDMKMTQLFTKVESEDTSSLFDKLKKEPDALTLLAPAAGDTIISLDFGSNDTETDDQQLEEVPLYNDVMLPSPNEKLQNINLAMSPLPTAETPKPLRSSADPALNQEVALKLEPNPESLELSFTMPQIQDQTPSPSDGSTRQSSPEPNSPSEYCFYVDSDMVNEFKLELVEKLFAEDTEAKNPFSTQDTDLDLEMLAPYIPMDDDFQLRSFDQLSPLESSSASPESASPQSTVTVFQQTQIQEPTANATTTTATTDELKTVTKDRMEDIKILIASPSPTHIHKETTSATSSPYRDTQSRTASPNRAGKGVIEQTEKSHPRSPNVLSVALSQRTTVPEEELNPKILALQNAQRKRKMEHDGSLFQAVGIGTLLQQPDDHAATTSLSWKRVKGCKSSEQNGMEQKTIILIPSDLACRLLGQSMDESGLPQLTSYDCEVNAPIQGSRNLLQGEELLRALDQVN
Chain of Bile acid receptor (Homo sapiens) (Q96RI1 whole entry, looked up): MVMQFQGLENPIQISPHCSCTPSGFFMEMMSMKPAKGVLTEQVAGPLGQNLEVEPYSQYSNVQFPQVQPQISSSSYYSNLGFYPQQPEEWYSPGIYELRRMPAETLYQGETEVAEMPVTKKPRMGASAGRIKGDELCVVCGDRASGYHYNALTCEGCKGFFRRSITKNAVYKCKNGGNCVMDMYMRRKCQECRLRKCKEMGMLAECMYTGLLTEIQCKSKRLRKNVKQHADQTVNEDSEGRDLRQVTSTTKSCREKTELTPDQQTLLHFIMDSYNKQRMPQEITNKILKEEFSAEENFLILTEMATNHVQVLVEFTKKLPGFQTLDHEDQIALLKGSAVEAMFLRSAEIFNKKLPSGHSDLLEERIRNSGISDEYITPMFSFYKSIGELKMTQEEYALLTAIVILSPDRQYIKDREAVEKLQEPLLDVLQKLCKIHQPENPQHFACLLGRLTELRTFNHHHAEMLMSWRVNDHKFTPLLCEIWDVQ
Chain of Signal transducer and activator of transcription 3 (Homo sapiens) (P40763 whole entry, looked up): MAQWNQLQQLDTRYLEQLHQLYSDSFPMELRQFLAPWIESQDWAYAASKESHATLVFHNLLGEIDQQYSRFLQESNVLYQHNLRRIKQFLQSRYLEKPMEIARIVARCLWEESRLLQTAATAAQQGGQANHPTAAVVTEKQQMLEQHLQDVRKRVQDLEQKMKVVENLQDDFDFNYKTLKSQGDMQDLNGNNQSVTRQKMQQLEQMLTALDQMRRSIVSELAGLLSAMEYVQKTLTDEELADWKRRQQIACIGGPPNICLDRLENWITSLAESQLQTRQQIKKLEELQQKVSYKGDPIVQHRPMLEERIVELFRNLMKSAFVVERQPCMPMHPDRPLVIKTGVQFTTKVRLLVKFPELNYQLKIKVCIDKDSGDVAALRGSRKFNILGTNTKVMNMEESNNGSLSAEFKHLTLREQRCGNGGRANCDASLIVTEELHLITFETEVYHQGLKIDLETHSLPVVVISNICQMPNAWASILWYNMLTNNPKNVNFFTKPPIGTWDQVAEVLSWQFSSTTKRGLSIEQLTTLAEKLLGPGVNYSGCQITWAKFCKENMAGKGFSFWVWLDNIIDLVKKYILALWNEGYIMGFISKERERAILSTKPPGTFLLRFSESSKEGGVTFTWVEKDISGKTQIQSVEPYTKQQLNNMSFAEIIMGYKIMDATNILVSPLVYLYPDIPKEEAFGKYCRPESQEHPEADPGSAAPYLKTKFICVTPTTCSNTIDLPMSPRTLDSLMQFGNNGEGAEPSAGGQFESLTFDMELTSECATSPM
Chain of Heat shock factor protein 1 (Homo sapiens) (Q00613 whole entry, looked up, the tested form may be a part): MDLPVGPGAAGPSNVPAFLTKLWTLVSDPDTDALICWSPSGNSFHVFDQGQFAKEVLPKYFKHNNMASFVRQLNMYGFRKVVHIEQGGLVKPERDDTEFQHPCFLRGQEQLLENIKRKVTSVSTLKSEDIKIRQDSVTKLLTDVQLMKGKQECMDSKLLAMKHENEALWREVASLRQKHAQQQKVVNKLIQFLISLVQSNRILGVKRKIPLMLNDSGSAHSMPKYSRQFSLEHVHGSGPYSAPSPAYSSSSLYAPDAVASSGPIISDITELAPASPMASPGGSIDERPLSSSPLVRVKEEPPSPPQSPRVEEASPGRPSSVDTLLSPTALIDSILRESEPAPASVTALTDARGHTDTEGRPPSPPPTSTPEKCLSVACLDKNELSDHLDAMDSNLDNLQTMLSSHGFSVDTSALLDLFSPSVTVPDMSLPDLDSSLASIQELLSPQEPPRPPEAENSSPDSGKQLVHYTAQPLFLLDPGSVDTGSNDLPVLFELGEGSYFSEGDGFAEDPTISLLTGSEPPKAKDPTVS
Chain of Paired box protein Pax-6 (Homo sapiens) (P26367 whole entry, looked up): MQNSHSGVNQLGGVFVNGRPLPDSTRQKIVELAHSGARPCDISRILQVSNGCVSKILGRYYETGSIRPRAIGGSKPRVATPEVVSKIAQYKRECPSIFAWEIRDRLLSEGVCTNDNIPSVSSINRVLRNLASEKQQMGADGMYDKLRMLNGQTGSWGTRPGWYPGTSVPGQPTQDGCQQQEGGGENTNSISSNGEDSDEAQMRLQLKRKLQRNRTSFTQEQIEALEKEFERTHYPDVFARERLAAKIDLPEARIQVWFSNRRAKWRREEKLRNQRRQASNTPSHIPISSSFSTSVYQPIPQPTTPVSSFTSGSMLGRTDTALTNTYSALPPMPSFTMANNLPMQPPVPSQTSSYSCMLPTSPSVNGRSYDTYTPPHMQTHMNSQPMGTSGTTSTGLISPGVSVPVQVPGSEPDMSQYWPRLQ

The AC50 is the concentration giving half of the maximal activity seen. In the case of `CCC[CH2][Sn]([Cl])([CH2]CCC)[CH2]CCC`, the AC50 in assay [1] is 0.0138 µM (active); in [3], 0.611 µM (active); in [8] it was 0.667 µM (active); in [9], 0.778 µM (active); in assay [14], 0.412 µM (active); in assay [17], 0.698 µM (active). Also, the AC50 in assay [18] is 0.591 µM (active). For the same molecule, the molecule was classed as inactive in assay [2], in assay [4], in assay [5], in [6], in assay [7] and in assay [10]. Further, the call in [11], in [12], in assay [13], in assay [15] and in [16] was inactive.

As to `CC(C)(OOC(C)(C)c1ccccc1)c1ccccc1`, the molecule was called inactive in [1], in [4], in assay [5], in assay [6], in assay [8] and in assay [19]. Besides, the molecule was classed as inactive in assay [20], in [12], in assay [13], in assay [17] and in assay [18]. For the same molecule, the AC50 was 78.3 µM (active) in [2]; 100 µM (active) in [3]; 100 µM (active) in [7]; 64 µM (active) in assay [9]; 25.3 µM (active) in assay [10]; 25 µM (active) in assay [11]. Further, the figures for the AC50 in assay [14], in assay [15] and in assay [16] were 45.4 µM (active), 62.9 µM (active) and 100 µM (active), respectively.

As to `Cc1cccc(N)c1N`, the outcome in [1], in [2], in assay [3], in assay [4], in assay [5] and in [7] was inactive. The molecule was classed as inactive in [8], in assay [10], in assay [11], in assay [13], in [14] and in assay [15]. Also, the call in [16] and in [17] was inactive. For the same molecule, the AC50 is 2.66 µM (active) in assay [6], 106 µM (active) in assay [9], 106 µM (active) in assay [12] and 190 µM (active) in [18].
